Experimental data reported in the supplement of paper PMC9694430.

Columns and labels:
Experiment in all cases: thermal shift delta Tm vs DMSO control; higher = stronger stabilization (binding)
Settings in all cases: 12.5 µM; protein concentration 2 µM
LOC_OS01G57100-cb003 = tested on: LOC_OS01G57100-cb003
Outline: (§1)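 Rice kinase domain constructs, made in E. coli and purified, were placed in 96-well plates at 2 μM in 19.5 μl of 100 mM potassium phosphate pH 7.5, 150 mM NaCl, 10% glycerol and 5 × SYPRO Orange, with compound in DMSO. A temperature ramp from 25°C to 95°C at 0.05°C/s was used for differential scanning fluorimetry. The melting temperature shift is a triplicate mean compared with DMSO-only protein, derived from Boltzmann fits.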

LOC_OS01G60330-cb001 = tested on: LOC_OS01G60330-cb001
Outline: as §1

LOC_OS01G60700-cb002 = tested on: LOC_OS01G60700-cb002
Outline: as §1

LOC_OS01G63280-cb003 = tested on: LOC_OS01G63280-cb003
Outline: as §1

LOC_OS01G67340-cb003 = tested on: LOC_OS01G67340-cb003
Outline: as §1

LOC_OS01G70970-cb002 = tested on: LOC_OS01G70970-cb002
Outline: as §1

LOC_OS02G07810-cb001 = tested on: LOC_OS02G07810-cb001
Outline: as §1

LOC_OS02G08530-cb003 = tested on: LOC_OS02G08530-cb003
Outline: as §1

LOC_OS02G14120-cb001 = tested on: LOC_OS02G14120-cb001
Outline: as §1

LOC_OS02G17970-cb001 = tested on: LOC_OS02G17970-cb001
Outline: as §1

LOC_OS02G45750-cb003 = tested on: LOC_OS02G45750-cb003
Outline: as §1

LOC_OS02G54510-cb004 = tested on: LOC_OS02G54510-cb004
Outline: as §1

LOC_OS03G04050-cb001 = tested on: LOC_OS03G04050-cb001
Outline: as §1

LOC_OS03G12390-cb001 = tested on: LOC_OS03G12390-cb001
Outline: as §1

LOC_OS03G27990-cb004 = tested on: LOC_OS03G27990-cb004
Outline: as §1

LOC_OS03G50450-cb001 = tested on: LOC_OS03G50450-cb001
Outline: as §1

LOC_OS03G50810-cb003 = tested on: LOC_OS03G50810-cb003
Outline: as §1

LOC_OS04G35114-cb001 = tested on: LOC_OS04G35114-cb001
Outline: as §1

LOC_OS04G38480-cb003 = tested on: T1, LOC_OS04G38480-cb003
T1 sequence (whole entry): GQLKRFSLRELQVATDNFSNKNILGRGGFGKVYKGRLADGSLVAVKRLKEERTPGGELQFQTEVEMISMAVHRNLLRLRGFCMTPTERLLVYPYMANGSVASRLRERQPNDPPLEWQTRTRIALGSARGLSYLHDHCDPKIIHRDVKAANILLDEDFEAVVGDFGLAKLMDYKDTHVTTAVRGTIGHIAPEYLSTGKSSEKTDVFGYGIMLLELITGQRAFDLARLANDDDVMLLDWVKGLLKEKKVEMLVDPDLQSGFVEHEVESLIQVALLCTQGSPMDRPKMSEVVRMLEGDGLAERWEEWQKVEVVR
Outline: as §1

LOC_OS04G41100-cb001 = tested on: T2, LOC_OS04G41100-cb001
T2 sequence (whole entry): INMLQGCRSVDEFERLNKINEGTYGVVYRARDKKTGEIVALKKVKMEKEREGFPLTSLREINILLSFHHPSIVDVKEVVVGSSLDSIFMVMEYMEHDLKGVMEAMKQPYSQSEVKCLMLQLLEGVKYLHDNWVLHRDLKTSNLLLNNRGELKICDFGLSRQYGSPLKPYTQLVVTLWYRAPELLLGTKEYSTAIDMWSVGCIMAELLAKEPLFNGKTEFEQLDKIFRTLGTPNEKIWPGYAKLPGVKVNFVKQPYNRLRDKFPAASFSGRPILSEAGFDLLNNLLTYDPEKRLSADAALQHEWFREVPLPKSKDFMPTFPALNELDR
Outline: as §1
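Also: purified Escherichia coli-expressed rice kinase domain construct.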

Cn1ncc(Cl)c1-c1cc(C(=O)N[C@H](CN)Cc2cccc(F)c2)sc1Cl
thermal shift delta Tm (LOC_OS01G57100-cb003): 0.79 °C
thermal shift delta Tm (LOC_OS01G60330-cb001): 0.75 °C
thermal shift delta Tm (LOC_OS01G60700-cb002): 0.77 °C
thermal shift delta Tm (LOC_OS01G63280-cb003): 0.1 °C
thermal shift delta Tm (LOC_OS01G67340-cb003): 0.54 °C
thermal shift delta Tm (LOC_OS01G70970-cb002): 0.15 °C
thermal shift delta Tm (LOC_OS02G07810-cb001): 0.41 °C
thermal shift delta Tm (LOC_OS02G08530-cb003): 0.69 °C
thermal shift delta Tm (LOC_OS02G14120-cb001): 1.31 °C
thermal shift delta Tm (LOC_OS02G17970-cb001): 0.56 °C
thermal shift delta Tm (LOC_OS02G45750-cb003): 0.37 °C
thermal shift delta Tm (LOC_OS02G54510-cb004): -0.08 °C
thermal shift delta Tm (LOC_OS03G04050-cb001): 0.33 °C
thermal shift delta Tm (LOC_OS03G12390-cb001): 0 °C
thermal shift delta Tm (LOC_OS03G27990-cb004): 0.16 °C
thermal shift delta Tm (LOC_OS03G50450-cb001): 0.15 °C
thermal shift delta Tm (LOC_OS03G50810-cb003): -0.04 °C
thermal shift delta Tm (LOC_OS04G35114-cb001): 0.42 °C
thermal shift delta Tm (LOC_OS04G38480-cb003): 0.52 °C
thermal shift delta Tm (LOC_OS04G41100-cb001): 0.2 °C

CC(C)(C)c1cnc(CSc2cnc(NC(=O)C3CCNCC3)s2)o1
thermal shift delta Tm (LOC_OS01G57100-cb003): 0.61 °C
thermal shift delta Tm (LOC_OS01G60330-cb001): 1.41 °C
thermal shift delta Tm (LOC_OS01G60700-cb002): 1.28 °C
thermal shift delta Tm (LOC_OS01G63280-cb003): 0.71 °C
thermal shift delta Tm (LOC_OS01G67340-cb003): -0.45 °C
thermal shift delta Tm (LOC_OS01G70970-cb002): 0.26 °C
thermal shift delta Tm (LOC_OS02G07810-cb001): 0.43 °C
thermal shift delta Tm (LOC_OS02G08530-cb003): 0.72 °C
thermal shift delta Tm (LOC_OS02G14120-cb001): 0.42 °C
thermal shift delta Tm (LOC_OS02G17970-cb001): -0.01 °C
thermal shift delta Tm (LOC_OS02G45750-cb003): 0.84 °C
thermal shift delta Tm (LOC_OS02G54510-cb004): 0.08 °C
thermal shift delta Tm (LOC_OS03G04050-cb001): 0.58 °C
thermal shift delta Tm (LOC_OS03G12390-cb001): 0.18 °C
thermal shift delta Tm (LOC_OS03G27990-cb004): 0.11 °C
thermal shift delta Tm (LOC_OS03G50450-cb001): 0.05 °C
thermal shift delta Tm (LOC_OS03G50810-cb003): 0.57 °C
thermal shift delta Tm (LOC_OS04G35114-cb001): 0.29 °C
thermal shift delta Tm (LOC_OS04G38480-cb003): 0.55 °C
thermal shift delta Tm (LOC_OS04G41100-cb001): 10.7 °C

CO[C@H]1C[C@@H]2CC[C@@H](C)[C@@](O)(O2)C(=O)C(=O)N2CCCC[C@H]2C(=O)O[C@H]([C@H](C)C[C@@H]2CC[C@@H](OCCO)[C@H](OC)C2)CC(=O)[C@H](C)/C=C(\C)[C@@H](O)[C@@H](OC)C(=O)[C@H](C)C[C@H](C)/C=C/C=C/C=C/1C [Everolimus (RAD001)]
thermal shift delta Tm (LOC_OS01G57100-cb003): 0.99 °C
thermal shift delta Tm (LOC_OS01G60330-cb001): 1.72 °C
thermal shift delta Tm (LOC_OS01G60700-cb002): 0.6 °C
thermal shift delta Tm (LOC_OS01G63280-cb003): 0.26 °C
thermal shift delta Tm (LOC_OS01G67340-cb003): -0.17 °C
thermal shift delta Tm (LOC_OS01G70970-cb002): -0.1 °C
thermal shift delta Tm (LOC_OS02G07810-cb001): 0.75 °C
thermal shift delta Tm (LOC_OS02G08530-cb003): 0.55 °C
thermal shift delta Tm (LOC_OS02G14120-cb001): 1.17 °C
thermal shift delta Tm (LOC_OS02G17970-cb001): 0.76 °C
thermal shift delta Tm (LOC_OS02G45750-cb003): 0.22 °C
thermal shift delta Tm (LOC_OS02G54510-cb004): -0.05 °C
thermal shift delta Tm (LOC_OS03G04050-cb001): 0.59 °C
thermal shift delta Tm (LOC_OS03G12390-cb001): 0.14 °C
thermal shift delta Tm (LOC_OS03G27990-cb004): -0.04 °C
thermal shift delta Tm (LOC_OS03G50450-cb001): -0.1 °C
thermal shift delta Tm (LOC_OS03G50810-cb003): 0.05 °C
thermal shift delta Tm (LOC_OS04G35114-cb001): -0.39 °C
thermal shift delta Tm (LOC_OS04G38480-cb003): 0.94 °C
thermal shift delta Tm (LOC_OS04G41100-cb001): 0.65 °C

Cc1c[nH]c(/C=C2\C(=O)Nc3ccccc32)c1CCC(=O)O
thermal shift delta Tm (LOC_OS01G57100-cb003): 0.49 °C
thermal shift delta Tm (LOC_OS01G60330-cb001): 11.5 °C
thermal shift delta Tm (LOC_OS01G60700-cb002): 0.67 °C
thermal shift delta Tm (LOC_OS01G63280-cb003): 0.07 °C
thermal shift delta Tm (LOC_OS01G67340-cb003): 3.1 °C
thermal shift delta Tm (LOC_OS01G70970-cb002): 5.88 °C
thermal shift delta Tm (LOC_OS02G07810-cb001): -0.06 °C
thermal shift delta Tm (LOC_OS02G08530-cb003): 3.9 °C
thermal shift delta Tm (LOC_OS02G14120-cb001): 1.56 °C
thermal shift delta Tm (LOC_OS02G17970-cb001): 0.22 °C
thermal shift delta Tm (LOC_OS02G45750-cb003): 2.76 °C
thermal shift delta Tm (LOC_OS02G54510-cb004): 0.94 °C
thermal shift delta Tm (LOC_OS03G04050-cb001): 0.06 °C
thermal shift delta Tm (LOC_OS03G12390-cb001): 8 °C
thermal shift delta Tm (LOC_OS03G27990-cb004): 0.79 °C
thermal shift delta Tm (LOC_OS03G50450-cb001): 4.67 °C
thermal shift delta Tm (LOC_OS03G50810-cb003): 2.36 °C
thermal shift delta Tm (LOC_OS04G35114-cb001): 8.73 °C
thermal shift delta Tm (LOC_OS04G38480-cb003): 3.46 °C
thermal shift delta Tm (LOC_OS04G41100-cb001): 0.43 °C

COCCOc1ccc2c(c1)ncn2-c1ccc2cccc(N3CCC(N)CC3)c2n1
thermal shift delta Tm (LOC_OS01G57100-cb003): 1.13 °C
thermal shift delta Tm (LOC_OS01G60330-cb001): 0.82 °C
thermal shift delta Tm (LOC_OS01G60700-cb002): 0.15 °C
thermal shift delta Tm (LOC_OS01G63280-cb003): 1.35 °C
thermal shift delta Tm (LOC_OS01G67340-cb003): 2.25 °C
thermal shift delta Tm (LOC_OS01G70970-cb002): 8.53 °C
thermal shift delta Tm (LOC_OS02G07810-cb001): 0.59 °C
thermal shift delta Tm (LOC_OS02G08530-cb003): 3.85 °C
thermal shift delta Tm (LOC_OS02G14120-cb001): 11 °C
thermal shift delta Tm (LOC_OS02G17970-cb001): 0.26 °C
thermal shift delta Tm (LOC_OS02G45750-cb003): 16.5 °C
thermal shift delta Tm (LOC_OS02G54510-cb004): 0.43 °C
thermal shift delta Tm (LOC_OS03G04050-cb001): 0.25 °C
thermal shift delta Tm (LOC_OS03G12390-cb001): 1.73 °C
thermal shift delta Tm (LOC_OS03G27990-cb004): 6.71 °C
thermal shift delta Tm (LOC_OS03G50450-cb001): 0.27 °C
thermal shift delta Tm (LOC_OS03G50810-cb003): 8.81 °C
thermal shift delta Tm (LOC_OS04G35114-cb001): 10 °C
thermal shift delta Tm (LOC_OS04G38480-cb003): 2.9 °C
thermal shift delta Tm (LOC_OS04G41100-cb001): 0.51 °C

CN1CCN(CCOc2cc(OC3CCOCC3)c3c(Nc4c(Cl)ccc5c4OCO5)ncnc3c2)CC1 [Saracatinib (AZD0530)]
thermal shift delta Tm (LOC_OS01G57100-cb003): 0.72 °C
thermal shift delta Tm (LOC_OS01G60330-cb001): 1.51 °C
thermal shift delta Tm (LOC_OS01G60700-cb002): 1.11 °C
thermal shift delta Tm (LOC_OS01G63280-cb003): 0.03 °C
thermal shift delta Tm (LOC_OS01G67340-cb003): 0.29 °C
thermal shift delta Tm (LOC_OS01G70970-cb002): 0.9 °C
thermal shift delta Tm (LOC_OS02G07810-cb001): 0.55 °C
thermal shift delta Tm (LOC_OS02G08530-cb003): 1.2 °C
thermal shift delta Tm (LOC_OS02G14120-cb001): 8.8 °C
thermal shift delta Tm (LOC_OS02G17970-cb001): 0 °C
thermal shift delta Tm (LOC_OS02G45750-cb003): 2.36 °C
thermal shift delta Tm (LOC_OS02G54510-cb004): 0.77 °C
thermal shift delta Tm (LOC_OS03G04050-cb001): 0.38 °C
thermal shift delta Tm (LOC_OS03G12390-cb001): 2.47 °C
thermal shift delta Tm (LOC_OS03G27990-cb004): 1.15 °C
thermal shift delta Tm (LOC_OS03G50450-cb001): 0.13 °C
thermal shift delta Tm (LOC_OS03G50810-cb003): 3.05 °C
thermal shift delta Tm (LOC_OS04G35114-cb001): 7.08 °C
thermal shift delta Tm (LOC_OS04G38480-cb003): 3.11 °C
thermal shift delta Tm (LOC_OS04G41100-cb001): 0.53 °C
